# PMK inhibit: blocks S. pneumoniae phosphomevalonate kinase | purified PMK, PK/LDH-coupled NADH absorbance 340 nm | inhibition, % at 10 µM | 65,000 compounds, 0.49% hits | AID 539;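 active = top-ranked compounds by inhibition in the single 10 µM screen, taking a fixed number of the strongest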
# Fluor 339 460: intrinsic fluorescence of library compounds, ex339/em460 – biochemical, MLSMR library, data from DPM-DC assay, artefact control, profiling panel. fluorescence fold increase at 10 µM. 65,000 compounds, 5.5% hits. compound autofluorescence, ex339/em460 nm, NADH buffer; active compounds read high; 1 = no-compound wells, NADH background;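 active = at 10 µM, mean starting fluorescence two-fold or more over control wells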;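 note: signal is the first read of a kinetic run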
# Spn DPM-DC inh: blocks S. pneumoniae diphosphomevalonate decarboxylase | purified DPM-DC, PK/LDH coupled NADH fluorescence | calls only at 10 µM | 65,000 compounds, 0.49% hits;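 active = the 320 compounds with the highest percent inhibition in the single-dose primary screen, excluding strongly autofluorescent ones, cut at about 32% in these data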;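 note: kinetic rate of NADH fluorescence loss reporting ADP formed by the decarboxylase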
# Spn MK inh: S. pneumoniae mevalonate kinase inhibition; AID 555; inhibition, % at 10 µM; 65,000 compounds, 0.48% hits; purified MK, PK/LDH-coupled NADH absorbance 340 nm;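 active = ranked among the strongest by inhibition in the single 10 µM screen, a fixed top-ranked set picked for dose follow-up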
# NADH coupling: inhibitors of enzymes used to reach an NAD/NADH endpoint; coupled PK/LDH NADH assays, four targets; IC50, µM (titrated, usually from 10 µM); 65,000 compounds, 0.02% hits; AID 774;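 active = single-dose screening hits from any of four coupled enzyme assays that gave an IC50 when retested across doses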;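 note: the DPM-DC format reads NADH fluorescence rather than 340 nm absorbance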
# Abs 340nm: compounds absorbing at 340 nm | compound absorbance at 340 nm, fold over control | fold change at 10 µM | 65,000 tested, under 10 active;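 active = at 10 µM dose, initial 340 nm absorbance at least 2 fold that of control wells; inactive = change under 2 fold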;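 note: initial absorbance extrapolated from kinetic A340 decline of NADH oxidation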
# A number is an active result; - = inactive; . = no result shown; + = active, no number; [ ] = dose if it differs, or a comment. Only some compounds are listed: those with a hit (about 6.3% of all), similar ones and a draw of the others.
SMILES,PMK inhibit,Fluor 339 460,Spn DPM-DC inh,Spn MK inh,NADH coupling,Abs 340nm
Cc1ccc(C)c(-c2nc3cc(N)ccc3o2)c1,-,2.3,+[fluoresces],-,-,-
Cc1cnc(SCCc2ccncc2)nc1C,-,-,+,-,-,-
CCCCOc1ccccc1NC(=O)c1ccc(=O)[nH]c1,-,-,-,-,-,-
CCCCCCNC(=O)c1c(O)c2ccccc2[nH]c1=O,-,-,-,-,-,-
CN(C)c1ccc(NC(=O)c2ccc(COc3cccc(Cl)c3)o2)cc1,-,-,-,-,-,-
CCOC(=O)CC1C(=O)NCCN1C(=O)c1cc2c(=O)n3cccc(C)c3nc2s1 (configuration not stated),-,2.1,.,-,-,-
Cc1ccc2nc3c(cc(C(=O)NCc4ccccc4)c(=N)n3CCCn3ccnc3)c(=O)n2c1,-,3.8,.,-,-,-
Cc1ccc(C(=O)NCCN(C)C)c(C)c1,-,-,-,-,-,-
COC(=O)c1[nH]c2ccc(F)cc2c1NC(=O)CCN1CCN(Cc2ccc3c(c2)OCO3)CC1,-,2,-,-,-,-
CC1CCN(S(=O)(=O)c2ccc(S(=O)(=O)N3CCN4CCCC4C3)cc2)CC1 (configuration not stated),-,-,-,-,-,-
CCN(CC)CCNC(=O)c1nn(-c2ccc(C)cc2)c(=O)c2c1c1ccccc1n2C,-,3.1,-,-,-,-
COc1ccccc1N1CCN(CCc2n[nH]c(=S)n2-c2ccccc2)CC1,-,-,-,46.0,-,-
Nc1c(C(=O)NCCN2CCOCC2)c2nc3ccccc3nc2n1CCc1ccccc1,-,3.87,.,-,-,-
COc1ccc(-c2nnc(N)s2)cc1,-,-,-,-,-,-
Cc1ccc2c(c1)[nH]c1c(=O)n(CCN3CCCCC3)cnc12,-,-,-,-,-,-
COCCNC(=O)c1c(N)n(-c2cccc(C)c2)c2nc3ccccc3nc12,-,3.9,.,-,-,-
Cc1cc(=O)oc2cc(OCC(O)CN3CCN(c4ccccc4)CC3)ccc12 (configuration not stated),-,3.4,-,-,-,-
COc1ccc2cc(CN(C(=O)Nc3ccccc3OC)C3CCCC3)c(=O)[nH]c2c1,-,-,-,-,-,-
CCOc1ccccc1C(=O)N(CN1CCCC1=O)c1cccc(Cl)c1,-,-,-,-,-,-
CSc1nc(C2CC2)cc(-c2cccs2)c1C#N,-,-,-,-,-,-
COc1ccc(-c2nnc(Nc3nc4c(OC)cccc4s3)o2)cc1,-,-,-,-,-,-
O=C(CN1C(=O)c2cccc3cccc1c23)N1CCN(c2ccccc2)CC1,-,-,-,-,-,-
Cc1ccc(OCc2nc(C#N)c(NCCCn3ccnc3)o2)cc1,-,-,-,-,-,-
Cc1ccc(-c2csc3n[nH]c(=S)n23)cc1,-,-,-,88,-,-
Cc1cc2c(C)cc(=O)oc2c2c1NCCC2,-,3.61,.,-,-,-
SMILES,PMK inhibit,Fluor 339 460,Spn DPM-DC inh,Spn MK inh,NADH coupling,Abs 340nm
CCCCC(=O)Nc1cccc(-c2nc3ncccc3o2)c1,-,2.3,-,-,-,-
CSc1ccc2[nH]c(=O)cc(C)c2c1,-,3.8,.,-,-,-
CCCN1C(=O)c2ccccc2NC1c1ccc(OC)cc1OC (configuration not stated),-,5.07,.,-,-,-
O=C(c1ccc(CS(=O)(=O)Cc2ccc(Cl)cc2)o1)N1CCCC1,26,-,-,-,-,-
COc1ccc(-c2nc(N3CCOCC3)nc3n[nH]c(N)c23)cc1,-,-,-,-,-,-
CCOC(=O)Cc1csc(NC(=O)c2ccc(Br)s2)n1,-,-,-,-,-,-
CC(C)CC(=O)NCC(C)NC(=O)CC(C)C (configuration not stated),-,-,+,-,-,-
O=C(CCc1nc(-c2ccccc2F)no1)NC1CCCCCC1,-,-,-,-,-,-
N#Cc1nc(COc2ccccc2F)oc1NCCCn1ccnc1,-,-,-,-,-,-
COc1ccc2[nH]c(=O)c(C(c3nnnn3CC3CCCO3)N3CCc4ccccc4C3)cc2c1 (configuration not stated),-,3,-,-,-,-
Cc1c(C(=O)O)sc2nc3n(c(=O)c12)CCC(C)CC3 (configuration not stated),-,-,-,-,-,-

# Compound activity (PubChem)
